Values joined by “and” are separate entries in the source; they are usually repeats but may differ in a detail not shown here. Equal values may be shown once. Among all 5,500 compounds or so, about 2,000 (36%) were called active. Another 18% or so got no clear call; they are omitted. Rule as the data show it: active = normalized growth mostly below about 0.91 (no sharp cut-off); inconclusive = no clear call, values can overlap the other calls; inactive = mostly above about 0.92. This is one part of the list.
Assay: chemical genetic growth profiling, strain panel (AID 1159580);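 also: tested at 20 µM; growth read once vehicle control cultures reached saturation at 30 °C; 1 = growth at the plate median or of vehicle wells; lower values mean less growth of the strain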
Conditions: S. cerevisiae deletion strains, growth OD

## Nc1ncnc2c1ncn2C1C[C@H](O)[C@@H](CO)O1 (stereo partly specified)
Locus YAL013W, strain DEP1, stronger effect = lower value
  normalized growth: 0.998 (inactive)
Locus YAL021C, strain ccr4, stronger effect = lower value
  normalized growth: 1.03 (inactive)
Locus YAL026C, strain drs2, stronger effect = lower value
  normalized growth: 1.02 (inactive)
Locus YAL030W, strain snc1, stronger effect = lower value
  normalized growth: 1.01 (inactive)
Locus YBL061C, strain skt5, stronger effect = lower value
  normalized growth: 1.01 (inactive)
Locus YBR009C, strain hhf1, stronger effect = lower value
  normalized growth: 1.02 (inactive)
Locus YBR021W, strain FUR4, stronger effect = lower value
  normalized growth: 1.02 (inactive)
Locus YBR023C, strain chs3, stronger effect = lower value
  normalized growth: 1 (inactive)
Locus YBR171W, strain sec66, stronger effect = lower value
  normalized growth: 1.03 (inactive)
Locus YBR229C, strain ROT2, stronger effect = lower value
  normalized growth: 0.962 (inactive)
Locus YBR231C, strain swc5, stronger effect = lower value
  normalized growth: 1.01 (inactive)
Locus YBR279W, strain paf1, stronger effect = lower value
  normalized growth: 1.01 (inactive)
Locus YCL011C, strain gbp2, stronger effect = lower value
  normalized growth: 1.02 (inactive)
Locus YCL016C, strain dcc1, stronger effect = lower value
  normalized growth: 1.01 (inactive)
Locus YCL029C, strain bik1, stronger effect = lower value
  normalized growth: 0.998 (inactive)
Locus YCL061C, strain MRC1, stronger effect = lower value
  normalized growth: 1.02 (inactive)
Locus YCL069W, strain vba3, stronger effect = lower value
  normalized growth: 1.01 (inactive)
Locus YCR088W, strain abp1, stronger effect = lower value
  normalized growth: 1.01 (inactive)
Locus YDL005C, strain med2, stronger effect = lower value
  normalized growth: 1.02 (inactive)
Locus YDL035C, strain GPR1, stronger effect = lower value
  normalized growth: 0.99 (inactive)
Locus YDL040C, strain nat1, stronger effect = lower value
  normalized growth: 1.01 (inactive)
Locus YDL074C, strain BRE1, stronger effect = lower value
  normalized growth: 1.01 (inactive)
Locus YDL101C, strain DUN1, stronger effect = lower value
  normalized growth: 0.99 (inactive)
Locus YDL185W, strain tfp1, stronger effect = lower value
  normalized growth: 0.986 (inactive)
Locus YDL192W, strain arf1, stronger effect = lower value
  normalized growth: 1 (inactive)
Locus YDR001C, strain nth1, stronger effect = lower value
  normalized growth: 1.01 (inactive)
Locus YDR069C, strain doa4, stronger effect = lower value
  normalized growth: 1.02 (inactive)
Locus YDR101C, strain arx1, stronger effect = lower value
  normalized growth: 1.04 (inactive)
Locus YDR137W, strain rgp1, stronger effect = lower value
  normalized growth: 1.02 (inactive)
Locus YDR159W, strain sac3, stronger effect = lower value
  normalized growth: 1.03 (inactive)
Locus YDR162C, strain NBP2, stronger effect = lower value
  normalized growth: 0.984 (inactive)
Locus YDR195W, strain ref2
  normalized growth: 0.994 (inactive)
Locus YDR297W, strain sur2, stronger effect = lower value
  normalized growth: 1.01 (inactive)
Locus YDR318W, strain mcm21, stronger effect = lower value
  normalized growth: 0.968 (inactive)
Locus YDR334W, strain swr1, stronger effect = lower value
  normalized growth: 1.01 (inactive)
Locus YDR335W, strain msn5, stronger effect = lower value
  normalized growth: 1 (inactive)
Locus YDR388W, stronger effect = lower value
  normalized growth: 0.993 (inactive)
Locus YDR392W, strain spt3, stronger effect = lower value
  normalized growth: 1.01 (inactive)
Locus YDR502C, strain sam2, stronger effect = lower value
  normalized growth: 0.991 (inactive)
Locus YEL003W, strain gim4, stronger effect = lower value
  normalized growth: 1.02 (inactive)
Locus YEL037C, strain rad23, stronger effect = lower value
  normalized growth: 1 (inactive)
Locus YEL061C, strain CIN8 (second series), stronger effect = lower value
  normalized growth: 1.02 (inactive)
Locus YEL061C, strain CIN8, stronger effect = lower value
  normalized growth: 1 (inactive)
Locus YER015W, strain faa2, stronger effect = lower value
  normalized growth: 1.01 (inactive)
Locus YER016W, strain bim1, stronger effect = lower value
  normalized growth: 1.02 (inactive)
Locus YER110C, stronger effect = lower value
  normalized growth: 0.993 (inactive)
Locus YER111C, strain swi4, stronger effect = lower value
  normalized growth: 1.02 (inactive)
Locus YER155C, strain BEM2 (second series), stronger effect = lower value
  normalized growth: 1.03 (inactive)
Locus YER155C, strain BEM2, stronger effect = lower value
  normalized growth: 0.998 (inactive)
Locus YER167W, strain BCK2, stronger effect = lower value
  normalized growth: 0.996 (inactive)
Locus YFR010W, strain ubp6, stronger effect = lower value
  normalized growth: 1.01 (inactive)
Locus YGL078C, strain dbp3, stronger effect = lower value
  normalized growth: 0.997 (inactive)
Locus YGL086W, strain mad1, stronger effect = lower value
  normalized growth: 1.06 (inactive)
Locus YGL167C, strain pmr1, stronger effect = lower value
  normalized growth: 1.02 (inactive)
Locus YGL173C, strain kem1, stronger effect = lower value
  normalized growth: 1.02 (inactive)
Locus YGL227W, strain vid30, stronger effect = lower value
  normalized growth: 1.01 (inactive)
Locus YGL240W, strain doc1, stronger effect = lower value
  normalized growth: 1.02 (inactive)
Locus YGL248W, strain PDE1, stronger effect = lower value
  normalized growth: 0.981 (inactive)
Locus YGL253W, strain hxk2, stronger effect = lower value
  normalized growth: 1.02 (inactive)
Locus YGR135W, strain pre9, stronger effect = lower value
  normalized growth: 0.98 (inactive)
Locus YGR252W, strain gcn5, stronger effect = lower value
  normalized growth: 0.953 (inactive)
Locus YHR013C, strain ard1, stronger effect = lower value
  normalized growth: 1.01 (inactive)
Locus YHR027C, strain rpn1, stronger effect = lower value
  normalized growth: 1 (inactive)
Locus YHR030C, strain SLT2, stronger effect = lower value
  normalized growth: 0.995 (inactive) and 0.849 (active)
Locus YHR079C, strain IRE1 (second series), stronger effect = lower value
  normalized growth: 0.99 (inactive)
Locus YHR079C, strain IRE1, stronger effect = lower value
  normalized growth: 0.872 (inactive)
Locus YHR094C, strain hxt1, stronger effect = lower value
  normalized growth: 0.987 (inactive)
Locus YHR129C, strain ARP1, stronger effect = lower value
  normalized growth: 0.989 (inactive)
Locus YHR142W, strain chs7, stronger effect = lower value
  normalized growth: 1.02 (inactive)
Locus YHR200W, strain rpn10, stronger effect = lower value
  normalized growth: 0.987 (inactive)
Locus YIL066C, strain RNR3, stronger effect = lower value
  normalized growth: 0.986 (inactive)
Locus YIL073C, strain SPO22, stronger effect = lower value
  normalized growth: 0.994 (inactive)
Locus YIL125W, strain kgd1, stronger effect = lower value
  normalized growth: 0.994 (inactive)
Locus YIR030C, strain dcg1, stronger effect = lower value
  normalized growth: 0.991 (inactive)
Locus YJL092W, strain hpr5, stronger effect = lower value
  normalized growth: 1.01 (inactive)
Locus YJL095W, strain BCK1 (second series), stronger effect = lower value
  normalized growth: 1.01 (inactive)
Locus YJL095W, strain BCK1, stronger effect = lower value
  normalized growth: 0.989 (inactive) and 0.886 (inactive)
Locus YJL115W, strain asf1, stronger effect = lower value
  normalized growth: 1.01 (inactive)
Locus YJL129C, strain trk1, stronger effect = lower value
  normalized growth: 1.03 (inactive)
Locus YJL134W, strain LCB3, stronger effect = lower value
  normalized growth: 0.996 (inactive)
Locus YJL154C, strain vps35, stronger effect = lower value
  normalized growth: 1.02 (inactive)
Locus YJL164C, strain tpk1, stronger effect = lower value
  normalized growth: 1.01 (inactive)
Locus YJL166W, strain qcr8, stronger effect = lower value
  normalized growth: 1.03 (inactive)
Locus YJL168C, strain set2, stronger effect = lower value
  normalized growth: 0.995 (inactive)
Locus YJL187C, strain SWE1 (second series), stronger effect = lower value
  normalized growth: 0.99 (inactive)
Locus YJL187C, strain SWE1, stronger effect = lower value
  normalized growth: 1.01 (inactive)

— PubChem BioAssay AID1159580 (chemical genetic matrix, 2015)
